# According to ChEMBL document CHEMBL1157539, “Thousands of chemical starting points for antimalarial lead identification” (Nature, 2010):
# Values joined by “and” are separate entries in the source; they are usually repeats but may differ in a detail not shown here. Equal entries are not always repeated.
# Tested on: Plasmodium falciparum
# Experiment: GSK_TCMDC: Inhibition of Plasmodium falciparum Dd2 in whole red blood cells, using parasite LDH activity as an index of growth. Test compounds present at 2uM
# Format: functional
row,Structure (SMILES),Inhibition
1,COCC(=O)N(Cc1ccccc1-c1cccc(CNCCc2ccccc2)c1)C1CCN(Cc2ccccc2)CC1.O=C(O)C(F)(F)F,36%
2,Br.Cc1ccccc1C1=CCN(CCCN2c3ccccc3Sc3ccc(Cl)cc32)CC1,30%
3,CN(c1ccnc(Nc2ccc(CS(C)(=O)=O)cc2)n1)C1CCN(Cc2ccccc2)CC1,9%
4,O=C1Nc2cccc3c2C1(CCCCN1CC=C(c2c[nH]c4ncccc24)CC1)CCC3 (centres undefined),80%
5,CO[C@@H]1C[C@@H](C(=O)Nc2ccccc2)N(c2ccc(C#N)c3ccccc23)C1,100%
6,CC[C@H]1CN2CC[C@H]1C[C@@H]2[C@@H](O)c1ccnc2ccccc12,20%
7,O=C(/C=C/c1ccc2ccccc2c1)NC1CCC(CN2CCC(c3c[nH]c4ccccc34)CC2)CC1 (centres undefined),88%
8,Cc1c(C(=O)N[C@@H](C)c2ccccc2)c2cc(O)c(Br)cc2n1C1CCCCC1,95%
9,CN(c1ccc(NC(=O)CCOc2ccccc2)cc1)C1CCN(Cc2cccc(O)c2)CC1.O=C(O)C(F)(F)F,0%
10,CC(=O)N(Cc1cccc(-c2cccc(CNCc3ccc4c(c3)OCO4)c2)c1)C1CCN(Cc2ccccc2)CC1.O=C(O)C(F)(F)F,21%
11,COc1cccc(C(=O)C2CC2CN2CC=C(c3c[nH]c4cccc(Br)c34)CC2)c1 (centres undefined),85%
12,Cc1c(C)c2c(c(C)c1O)CC[C@](C)(C(=O)NC1CCC(CN3CCC(c4c[nH]c5ccccc45)CC3)CC1)O2 (some centres undefined),98% and 48%
13,CC(C)C[C@H](Nc1ccc(C#N)c2ccccc12)C(=O)N[C@@H]1CCCc2ccccc21.O=C(O)C(F)(F)F,100%
14,CC(C)CNCc1cccc(-c2ccc(CN(C(=O)NC3CCCCC3)C3CCN(Cc4ccccc4)CC3)cc2)c1.O=C(O)C(F)(F)F,51%
15,CC(=O)C1(c2ccccc2)CCN(CCC2(c3ccc(Cl)c(Cl)c3)CN(C(=O)Nc3cc(F)cc(F)c3)CCO2)CC1 (centres undefined),20%
16,CN(c1cc(NC(=O)c2cccs2)ccn1)C1CCN(Cc2cccc(F)c2)CC1.O=C(O)C(F)(F)F,95%
17,FC(F)(F)c1ccc(NC(=S)NC2CCC(CN3CCC(c4c[nH]c5ccccc45)CC3)CC2)cc1 (centres undefined),100% and 99%
18,CN1CC=C(c2c[nH]c3ccc(Br)cc23)CC1,80%
19,CC[C@H]1CN2CC[C@@H]1C[C@H]2[C@H](O)c1cc(N2CCC(O)CC2)nc2ccc(OC)cc12,92%
20,N#Cc1ccc(N(CC(=O)NCCc2ccc(F)cc2)CC2CC2)c2ccccc12.O=C(O)C(F)(F)F,23%
21,CC[C@H]1CN2CC[C@H]1C[C@H]2[C@H](O)c1cc(-c2ccc(OC(F)(F)F)cc2)nc2ccc(OC)cc12.Cl,99%
22,O=C(/C=C/c1ccc([N+](=O)[O-])cc1)NC1CCC(CN2CCC(c3c[nH]c4ccccc34)CC2)CC1 (centres undefined),61% and 81%
23,O=C(/C=C/c1cccs1)NC1CCC(CN2CCC(c3c[nH]c4ccccc34)CC2)CC1 (centres undefined),29%
24,CC(C)CN1CCC(N(C)c2cc(NC(=O)c3cccc(F)c3)ccn2)CC1.O=C(O)C(F)(F)F,10%
25,C[C@H](Cc1ccc(OCCCCCCOc2ccccc2)cc1)NC[C@@H](O)c1cc(Br)no1.Cl,70%
26,CC(=O)N(Cc1cccc(-c2ccc(CNCCc3ccccc3)cc2)c1)C1CCN(Cc2ccccc2)CC1.O=C(O)C(F)(F)F,50%

# Tested on: HepG2
# Experiment: GSK_TCMDC: Percent inhibition of human HepG2 cell line. Test compounds present at 10uM.
# Format: functional
row,Structure (SMILES),Inhibition
1,CC(Cc1ccc(OCCCCOc2ccccc2)cc1)NCCCc1nc2ccccc2[nH]1 (centres undefined),99%
2,CCN(CC)CCN1C(=O)C(O)(c2ccccc2Cl)c2c1cc(C(N)=O)cc2C(F)(F)F.Cl (centres undefined),16%
3,Cn1c(C2CC3CCC(C2)N3CC2CCC(NC(=O)/C=C/c3ccc(Cl)c(Cl)c3)CC2)nc2ccccc21 (centres undefined),50%
4,CO/C(=C\C=C\c1cc2cc(Cl)c(Cl)cc2[nH]1)C(=O)N[C@H]1CN2CCC1CC2,43%
5,CCC(C)CN1CCC(N(C)c2cc(NC(=O)c3ccc(F)cc3)ccn2)CC1.O=C(O)C(F)(F)F (centres undefined),4%
6,O=C(/C=C/c1ccc(Cl)c(Cl)c1)N1CCC(CN2CCC(c3c(-c4ccccc4)[nH]c4ccccc34)CC2)CC1,43%
7,O=C(/C=C/c1cccc(Cl)c1)NC1CCC(CN2CCC(c3c[nH]c4ccccc34)CC2)CC1 (centres undefined),35% and 42%
8,COC(=O)CN(C(=O)/C=C/c1ccc(Cl)c(Cl)c1)C1CCC(CN2CCC(c3c[nH]c4ccccc34)CC2)CC1 (centres undefined),31%
9,CC[C@H]1CN2CC[C@H]1C[C@@H]2[C@@H](O)c1ccnc2ccc(OC)cc12.Cl,0%
10,CC(Cc1ccc(OCCCCOc2ccccc2)cc1)NCCCn1ccnc1 (centres undefined),100%
11,CC(C)CNCc1ccc(-c2ccc(CN(C(=O)Nc3ccccc3)C3CCN(Cc4ccccc4)CC3)cc2)cc1.O=C(O)C(F)(F)F,27%
12,Cc1ccc2[nH]cc(C3CCN(CC4CCC(NC(=O)/C=C/c5ccc(Cl)c(Cl)c5)CC4)CC3)c2c1 (centres undefined),37% and 29%
13,COCC(=O)N(Cc1ccccc1-c1cccc(CNCCc2ccccc2)c1)C1CCN(Cc2ccccc2)CC1.O=C(O)C(F)(F)F,21%
14,Br.Cc1ccccc1C1=CCN(CCCN2c3ccccc3Sc3ccc(Cl)cc32)CC1,14%
15,CN(c1ccnc(Nc2ccc(CS(C)(=O)=O)cc2)n1)C1CCN(Cc2ccccc2)CC1,10%
16,O=C1Nc2cccc3c2C1(CCCCN1CC=C(c2c[nH]c4ncccc24)CC1)CCC3 (centres undefined),11%
17,CO[C@@H]1C[C@@H](C(=O)Nc2ccccc2)N(c2ccc(C#N)c3ccccc23)C1,7%
18,CC[C@H]1CN2CC[C@H]1C[C@@H]2[C@@H](O)c1ccnc2ccccc12,10%
19,O=C(/C=C/c1ccc2ccccc2c1)NC1CCC(CN2CCC(c3c[nH]c4ccccc34)CC2)CC1 (centres undefined),28%

row,Structure (SMILES),Inhibition
1,Cc1c(C(=O)N[C@@H](C)c2ccccc2)c2cc(O)c(Br)cc2n1C1CCCCC1,4%
2,CN(c1ccc(NC(=O)CCOc2ccccc2)cc1)C1CCN(Cc2cccc(O)c2)CC1.O=C(O)C(F)(F)F,18%
3,CC(=O)N(Cc1cccc(-c2cccc(CNCc3ccc4c(c3)OCO4)c2)c1)C1CCN(Cc2ccccc2)CC1.O=C(O)C(F)(F)F,16%
4,COc1cccc(C(=O)C2CC2CN2CC=C(c3c[nH]c4cccc(Br)c34)CC2)c1 (centres undefined),22%
5,Cc1c(C)c2c(c(C)c1O)CC[C@](C)(C(=O)NC1CCC(CN3CCC(c4c[nH]c5ccccc45)CC3)CC1)O2 (some centres undefined),24% and 27%
6,CC(C)C[C@H](Nc1ccc(C#N)c2ccccc12)C(=O)N[C@@H]1CCCc2ccccc21.O=C(O)C(F)(F)F,38%
7,CC(C)CNCc1cccc(-c2ccc(CN(C(=O)NC3CCCCC3)C3CCN(Cc4ccccc4)CC3)cc2)c1.O=C(O)C(F)(F)F,27%
8,CC(=O)C1(c2ccccc2)CCN(CCC2(c3ccc(Cl)c(Cl)c3)CN(C(=O)Nc3cc(F)cc(F)c3)CCO2)CC1 (centres undefined),2%
9,CN(c1cc(NC(=O)c2cccs2)ccn1)C1CCN(Cc2cccc(F)c2)CC1.O=C(O)C(F)(F)F,0%
10,FC(F)(F)c1ccc(NC(=S)NC2CCC(CN3CCC(c4c[nH]c5ccccc45)CC3)CC2)cc1 (centres undefined),65% and 92%
11,CN1CC=C(c2c[nH]c3ccc(Br)cc23)CC1,0%
12,CC[C@H]1CN2CC[C@@H]1C[C@H]2[C@H](O)c1cc(N2CCC(O)CC2)nc2ccc(OC)cc12,15%
13,N#Cc1ccc(N(CC(=O)NCCc2ccc(F)cc2)CC2CC2)c2ccccc12.O=C(O)C(F)(F)F,28%
14,CC[C@H]1CN2CC[C@H]1C[C@H]2[C@H](O)c1cc(-c2ccc(OC(F)(F)F)cc2)nc2ccc(OC)cc12.Cl,24%
15,O=C(/C=C/c1ccc([N+](=O)[O-])cc1)NC1CCC(CN2CCC(c3c[nH]c4ccccc34)CC2)CC1 (centres undefined),30% and 34%
16,O=C(/C=C/c1cccs1)NC1CCC(CN2CCC(c3c[nH]c4ccccc34)CC2)CC1 (centres undefined),33%
17,CC(C)CN1CCC(N(C)c2cc(NC(=O)c3cccc(F)c3)ccn2)CC1.O=C(O)C(F)(F)F,8%
18,C[C@H](Cc1ccc(OCCCCCCOc2ccccc2)cc1)NC[C@@H](O)c1cc(Br)no1.Cl,21%
19,CC(=O)N(Cc1cccc(-c2ccc(CNCCc3ccccc3)cc2)c1)C1CCN(Cc2ccccc2)CC1.O=C(O)C(F)(F)F,32%
